# Assay outcomes from PubChem.
# Gal4-VP16 FLuc – VP16 counterscreen qHTS for inhibitors of ROR gamma transcriptional activity; Drosophila S2 Gal4-VP16 UAS-luciferase, luminescence, 20 h; Potency, µM (highest dose often 53.6 µM), without a hit: at the highest dose activity, negative = inhibition, most hits filed as inhibitors; hit rate 3.5% among 310,000;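 also: Gal4-VP16 expression switched on by copper sulfate through the metallothionein promoter; % is scaled to controls: 0 for no effect and ±100 for the full control effect; nearly all actives have a fitted effect of over 50% in size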
# RORgamma inh – qHTS for inhibitors of ROR gamma transcriptional activity; Nuclear receptor ROR-gamma (Mus musculus), P51450; Drosophila S2 Gal4-RORgamma UAS-luciferase reporter, 20 h; Potency, µM (series often up to 53.6 µM), inactives show top-dose activity change, negative = inhibition, actives largely listed as inhibitors; hit rate 5.4% among 310,000; AID 2551, 2010; also: % is scaled to controls: 0 for no effect and ±100 for the full control effect; nearly all actives have a fitted effect of over 60% in size
# Target sequence (P51450 whole entry, looked up, the tested form may be a part): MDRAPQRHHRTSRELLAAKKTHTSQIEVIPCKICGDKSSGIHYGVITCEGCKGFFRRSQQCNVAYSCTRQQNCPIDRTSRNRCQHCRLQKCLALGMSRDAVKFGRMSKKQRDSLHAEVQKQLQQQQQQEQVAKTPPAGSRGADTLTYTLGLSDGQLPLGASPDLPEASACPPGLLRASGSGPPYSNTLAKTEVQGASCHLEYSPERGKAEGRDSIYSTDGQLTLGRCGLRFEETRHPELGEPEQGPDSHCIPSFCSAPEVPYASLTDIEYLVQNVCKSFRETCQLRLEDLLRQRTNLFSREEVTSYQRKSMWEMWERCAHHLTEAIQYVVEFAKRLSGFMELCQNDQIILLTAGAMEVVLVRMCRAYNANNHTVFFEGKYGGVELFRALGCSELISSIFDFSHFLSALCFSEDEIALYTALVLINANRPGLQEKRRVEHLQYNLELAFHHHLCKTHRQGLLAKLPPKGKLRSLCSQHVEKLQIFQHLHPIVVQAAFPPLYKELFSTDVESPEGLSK
#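 Drosophila Schneider cells stably carrying a metallothionein-driven Gal4 DBD–ROR gamma fusion and a UAS-Photinus luciferase reporter were exposed to compound for 1 hr, then induced with copper sulfate (700 uM final) for 20 hr at ambient temperature before luminescence reading.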
# TGFb inhibitor – qHTS for Inhibitors of TGF-b | Potency, µM (highest dose often 46.1 µM), inactives show at the top dose activity, negative = inhibition, actives largely listed as inhibitors | hit rate 1.2% among 410,000 | AID 588855, 2011 | HepG2 CAGA-GFP TGF-b/SMAD3 reporter, GFP fluorescence, 18 h; TGF-beta stimulated, 500 pg/mL final; also: % is scaled to controls: 0 for no effect and ±100 for the full control effect; nearly all actives have a fitted effect of over 65% in size
#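 Smad-responsive CAGA-GFP expression was quantified in HEPG2 cells exposed to compounds and 500 pg/mL final TGF-beta for 18 h at 37 degrees C; unstimulated wells defined full inhibition.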
# S2 tox – Viability Counterscreen for Primary qHTS for Inhibitors of ATXN expression; Potency, µM (doses to about 56.7 µM), hits mostly cytotoxic; hit rate 0.49% among 400,000; S2 cells (HEK-293 line with an ATXN2-luciferase reporter) viability, CellTiter-Fluor protease fluorescence, 24 h; also: nearly all actives have a fitted effect of over 40% in size
# ATXN2 expr inh – Primary qHTS for Inhibitors of ATXN expression; hit rate 0.72% among 360,000; Potency, µM (titrated, usually from 57 µM), inactives show at the highest dose activity change, negative = inhibition, most hits filed as inhibitors; HEK-293 ATXN2-luciferase reporter, luminescence, 24 h; also: % is scaled to controls: 0 for no effect and ±100 for the full control effect; nearly all actives have a fitted effect of over 55% in size
#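 qHTS (up to 57 uM final) was run with 24 h compound exposure of reporter cells at 37 °C. Each well was multiplexed: SteadyGlo luminescence measured ATXN2-luciferase expression after a fluorogenic Gly-Phe-AFC viability readout (25 uM final).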
# HepG2 viability – qHTS for Inhibitors of TGF-b: Cytotox Counterscreen. hit rate 0.76% among 410,000. Potency, µM (top dose mostly 46.1 µM), for the others: at the highest dose activity change, negative = cytotoxicity, actives largely listed as cytotoxic. HepG2 CAGA-GFP viability, ATP luminescence, 18 h
#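 CellTiter-Glo luminescence gave cytotoxicity after 18 hours at 37 degrees C. The cells were HepG2 CAGA-GFP in 1% FBS DMEM, stimulated with 500 pg/mL TGF-beta after compound addition. %Activity was normalised to no-cell wells (complete cell-killing) and DMSO (no toxicity), and curves were fitted and classified.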
# Starred values were filed as active, the others as inactive; i = inactive; ? = inconclusive; . = not tested or not shown; [ ] = dose if it differs, or a comment. An excerpt weighted towards active compounds, which were near 6.1% of everything screened. Calls follow the shape of the dose curve; as a rule, active = well fitted curve in the direction sought with a large enough effect; inconclusive = small, poorly fitted or top-dose-only effect, or another doubt; inactive = no such curve, though single readings can be large; an effect the other way counts as inactive or inconclusive. Potency is read from the fitted curve at half-maximal effect.
SMILES,Gal4-VP16 FLuc,RORgamma inh,TGFb inhibitor,S2 tox,ATXN2 expr inh,HepG2 viability
Cc1ccc(-n2[nH]c(C)c(N=Nc3cccc(-c4cccc(C(=O)O)c4)c3O)c2=O)cc1C,.,.,.,i,?,.
Cc1cccc(C)c1NC(=S)NCCc1ccccn1,2.8µM*,1.4µM*,-11%,i,2%,0%
O=C(Nc1ccc(Br)cn1)c1ccc(Br)s1,?,17%,21%,i,30%,0%
Cc1ccc(C(=O)c2coc3c2C(=O)C(=O)c2ccccc2-3)cc1,?,?,?,.,?,11µM*
COc1ccc(CCCc2nnc(SCC(=O)Nc3ccc(F)cc3)o2)cc1C,.,.,-8%,?,-25%,-18%
O=S(=O)(O)c1ccc2c(c1)-c1nc-2nc2[nH]c(nc3nc(nc4[nH]c(n1)c1ccc(S(=O)(=O)O)cc41)-c1ccc(S(=O)(=O)O)cc1-3)c1ccc(S(=O)(=O)O)cc21,-24%,-39%,.,.,.,.
COc1ccc(-c2ccc(C#N)c(SCC(=O)Nc3sc4c(c3C#N)CCC4)n2)cc1,-9%,-1%,9%,i,-2%,1%
CCn1ccc2c(OCC(=O)Nc3ccc(C)c(Cl)c3)cccc2c1=O,.,.,7.1µM*,.,?,-37%
Cc1cnc2ccccc2c1/C=C/c1ccc(N(C)C)cc1,.,.,-28%,.,.,-28%
CC(C)N(Cc1ccccc1)C(=S)NC(=O)C1(C)CC1(Cl)Cl (centres undefined),2.5µM*,0.56µM*,?,i,-15%,1%
CC1(C)OC(=O)Nc2ccc(Br)cc21,.,.,.,i,19%,.
NC(=S)N=Nc1c(O)n(Cc2ccc(Br)cc2)c2ccccc12,0.89µM*,0.79µM*,?,?,?,-52%
Cc1ccc(C(=O)Nc2ccc3ccccc3c2)cc1,11µM*,6.3µM*,-1%,?,-76%,-22%
O=C(Nc1nc2ccccc2n1Cc1ccc(Cl)cc1)c1ccco1,2µM*,0.71µM*,?,i,-24%,-21%
CCn1c(CSCc2ccc(Cl)cc2)n[nH]c1=S,7.1µM*,2.2µM*,-16%,i,-19%,-18%
O=C1OC(c2ccccc2)(c2cc(Br)ccc2O)c2ccccc21 (centres undefined),.,.,20µM*,.,?,-183%
FC(F)Oc1ccc(NC(=S)NCc2ccccc2)cc1,?,13µM*,0%,i,9%,-1%
COc1ccc(-c2cn3ccccc3n2)cc1OC,-16%,5%,-20%,i,7%,-56%
Cc1ccc(NC(=S)NC(=O)C2CCCC2)c(Br)c1,.,.,?,i,26%,-26%
C/C(=N\NC(=S)Nc1cc(S(=O)(=O)N2CCOCC2)ccc1Cl)c1ccc(N2CCOCC2)cc1,11µM*,2.8µM*,-2%,i,-1%,1%
Cc1ccc2nc(-c3ccccc3N)[nH]c2c1,-3%[10 µM],10µM*,25%,i,31%,-5%
C[n+]1ccnc2ccccc21,.,.,5µM*,.,.,-105%
NCc1c[nH]c(=S)n1[C@H]1CCc2c(F)cc(F)cc2C1,.,.,.,.,49%,.
COCC(=O)Nc1cc(C(=O)N[C@H]2CCCCNC2=O)c2c(c1)nc(-c1ccncc1)n2C,.,.,.,i,.,.
CC(=O)c1cc(-c2ccc(F)cc2)n(CC(=O)NC2CCC(C)CC2)c1C (centres undefined),.,.,0%,.,.,-10%
SMILES,Gal4-VP16 FLuc,RORgamma inh,TGFb inhibitor,S2 tox,ATXN2 expr inh,HepG2 viability
Cc1ccc(NC(=O)C(Cc2ccccc2)NS(=O)(=O)c2ccc3c(c2)c(=O)n(C)c(=O)n3C)cc1 (centres undefined),.,.,?,i,-20%,-9%
Cc1nn2c(-c3ccccc3)nnc2c2ccccc12,11%,11%,?,i,47%,-30%
Cc1ccc(S(=O)(=O)C(CNC(=O)C(=O)NCCc2ccccc2)c2cccs2)cc1 (centres undefined),.,.,3%,i,-3%,-4%
CCSc1nc2sc3c(c2c(=O)[nH]1)CCc1ccccc1-3,-24%,?,-14%,i,.,-22%
COCC(=O)Nc1cc(C(=O)N2CC3CCC2C3)c2c(c1)nc(-c1ccncc1)n2C (centres undefined),.,.,.,i,.,.
C=CCN1c2ccccc2[C@]23C[C@@H](C(=O)OC)N(C(=O)c4ccc(Br)cc4)C2=NC(C(=O)OC)=C(C(=O)OC)[C@H]13,-10%,70%,20µM*,?,?,-29%
C[C@@H](NCc1cc2ccccc2[nH]1)c1cccc2ccccc12,.,.,.,.,-16%,.
COc1ccc(Br)cc1C1NC(c2ccc3c(c2)OCO3)=CC(c2cc(Cl)ccc2O)N1 (centres undefined),.,.,?,.,.,11µM*
Cc1ccc2oc(-c3ccc(NC(=O)c4ccncc4)cc3O)nc2c1,4%,7.1µM*,-1%,i,30%,-10%
CC(=O)Nc1ncc([N+](=O)[O-])s1,-14%,-1%,.,i,6%,.
c1ccc(CN=C2NN=C(c3cc4ccccc4o3)CS2)cc1,20µM*,?,-10%,i,5%,6%
COc1ccc(/C=C/c2nc3cc(-c4ccccc4)ccc3o2)cc1O,?,32µM*,-34%,i,-9%,-88%
O=C(Nc1cccc(Cl)c1)N(CCN1CCOCC1)Cc1ccccc1F,9%,?,1%,.,.,-19%
O=C(CSc1nnc(-c2ccc3c(c2)OCO3)o1)Nc1ncc(Cl)cc1Cl,0.56µM*,0.79µM*,?,?,.,-25%
O=C1Nc2c(c(=O)[nH]c(=O)n2-c2ccccc2)C1(NS(=O)(=O)c1ccc(Cl)cc1)C(F)(F)F (centres undefined),.,.,1%,i,6%,7%
C/C(=N\Nc1nc(N2CCCCC2)nc(N2CCOCC2)n1)c1cccs1,-2%,-33%,-9%,i,-22%,1%
CCN1C(C(=O)c2ccccc2)=C(OC(=O)c2ccc(Cl)cc2)c2ccccc2S1(=O)=O,.,.,11µM*,.,.,-57%
CC(C)(C)C(=O)Nc1ccccc1C(=O)Nc1ccccn1,1%,37%,-1%,i,2%,-4%
COc1cc2c(cc1OC)C1(Nc3c-2c(C)nn3-c2ccccc2)C(=O)Nc2ccccc21 (centres undefined),-14%,-12%,-4%,i,1%,-16%
COc1ccc(-c2nc(=S)c3ccc4ccccc4c3[nH]2)cc1,?,5.6µM*,?,i,-18%,-1%
N#Cc1c(SCC(=O)Nc2nccs2)nc2c(c1-c1ccco1)CCCC2,2%,10µM*,-15%,?,-36%,-4%
COc1ccc(CN(Cc2nc3ccccc3c(=O)[nH]2)C(=O)NC2CCCCC2)cc1,?,13µM*,-5%,i,8%,3%
CC1=NN(c2ccc(C(=O)O)cc2)C(=O)/C1=C\c1ccc(OC(=O)c2cccs2)cc1,-1%,11µM*,-12%,i,-19%,4%
COc1ccccc1CNC(=O)CN1C(=O)CSc2ccc(S(=O)(=O)N(C)C)cc21,.,.,-5%,i,3%,-5%
S=c1[nH]nc(CSc2nc3ccccc3s2)o1,?,14µM*,-2%,i,3%,-12%
